For three compounds, thallium flux ratio (lower = more inhibition) results are on record in PubChem BioAssay AID651747 (Johns Hopkins Ion Channel Center, 2012).

The campaign covered roughly 2,400 compounds. About 950 (40%) were called active.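 The calls were made as follows: active = thallium flux ratio, averaged over three wells, more than 5 SD below the buffer control mean; inactive = the rest.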 This excerpt belongs to a sample that is enriched for actives.

The nature of this test: nonspecific thallium influx blockers, KCNK3-free cells – cell-based, non-induced KCNK3 line, FluxOR thallium, triplicate, counter-screen for KCNK3 inhibitor project, primary screen (AID 651747).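 Also: host cells are CHO cells without KCNK3 induction.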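 As to thallium flux ratio (lower = more inhibition): ratio is peak minus trough fluorescence over baseline then normalized to buffer controls.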 Conditions: non-induced KCNK3 parental cells, at 10 µM; outcome: FluxOR thallium flux; thallium flux ratio (lower = more inhibition): stronger effect = lower value. In general terms: The purpose of a counterscreen is to sort out artefacts and off-target activity.
Regarding `CCOC(=O)C1SC2(C(F)(F)C(F)F)CC1(O)c1c(c(OC)c3occc3c1OC)O2` (stereo not drawn), the thallium flux ratio (lower = more inhibition) was 0.16 (active). Regarding `CCCCCCN=C(CC)c1c(O)n(CCCC)c(=O)[nH]c1=O`, the thallium flux ratio (lower = more inhibition) is 0.126 (active). In the case of `COc1ccccc1C1=NCc2nnc(CSC)n2-c2ccc(Cl)cc21`, the thallium flux ratio (lower = more inhibition) entry is “inactive”.
